Inhibition data for 96 molecules are collected here from PubChem BioAssay AID588489 (Sanford-Burnham Center for Chemical Genomics, 2011).

The campaign covered roughly 360,000 compounds. About 1,300 (0.36%) were called active. For the sample, actives were picked, then their nearest neighbours and some compounds at random. A number with no mark means an inactive call. Rule as the data show it: active = inhibition above about 35% (passing the limit was not always enough); inactive = the rest.

Sequence of Polyadenylate-binding protein 1 (Homo sapiens) (P11940 whole entry, looked up): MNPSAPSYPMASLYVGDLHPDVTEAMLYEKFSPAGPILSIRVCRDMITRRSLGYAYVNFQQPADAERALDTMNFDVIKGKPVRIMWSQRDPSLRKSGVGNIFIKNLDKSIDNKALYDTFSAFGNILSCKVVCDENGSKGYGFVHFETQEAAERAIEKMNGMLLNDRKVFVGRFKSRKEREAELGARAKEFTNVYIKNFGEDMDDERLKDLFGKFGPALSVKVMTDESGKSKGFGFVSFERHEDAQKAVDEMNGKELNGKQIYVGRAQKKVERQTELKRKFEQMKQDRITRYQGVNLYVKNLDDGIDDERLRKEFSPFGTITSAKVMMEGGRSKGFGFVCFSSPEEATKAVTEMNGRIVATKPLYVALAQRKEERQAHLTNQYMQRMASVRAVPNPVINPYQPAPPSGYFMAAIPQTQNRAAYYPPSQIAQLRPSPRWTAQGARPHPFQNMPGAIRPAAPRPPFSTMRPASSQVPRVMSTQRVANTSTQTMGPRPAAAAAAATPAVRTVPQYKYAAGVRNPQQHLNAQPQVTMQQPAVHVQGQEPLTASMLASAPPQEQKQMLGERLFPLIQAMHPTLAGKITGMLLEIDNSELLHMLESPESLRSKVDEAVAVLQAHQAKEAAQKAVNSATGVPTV

The assay addresses Polyadenylate-binding protein 1 (Homo sapiens) (UniProt P11940). As to the kind of experiment: PAM2 peptide displacement from PABP1 MLLE – biochemical, fluorescence polarization, FITC-PAM2, GST-MLLE, primary screen (AID 588489).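 Also: plate controls were DMSO wells with GST-MLLE for no effect and wells lacking GST-MLLE protein for full effect.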 As to conditions: at 20 µM, stronger effect = higher value.
As to `CCN(CC(=O)Nc1ccc(NC(C)=O)cc1)C(=O)CSC(=S)N1CCCC1`, the inhibition is 5.05%.
Consider `COc1ccc(Cl)cc1-n1c(=S)sc2c(=O)n(-c3ccc(F)cc3)c(SCC(=O)O)nc21`, for which the inhibition is 43.8% (active).
Then `Cc1ccccc1NC(=O)CCOc1ccccc1`, with 4.98%.
With `O=C1CCCC(O)=C1N=Nc1ccc2ncsc2c1`, the inhibition was 45.2% (active).
For `COc1ccc(C(=O)C[n+]2ccc(N)c(C)c2C)cc1`, the inhibition is -11.1%.
Regarding `O=C(Cc1ccc(Cl)cc1)NC(=S)Nc1ccccc1O`, the inhibition was 37.5% (active).
Then `CCCCOc1ccc(C(=O)NCC(=O)OCC(=O)N2CCN(S(=O)(=O)c3ccc(C)cc3C)CC2)cc1`, with -5.79%; and `CCOC(=O)CNc1nc(Cl)nc(Nc2ccc(OC)cc2OC)n1`, with 1.38%.
Then `Cc1cc([N+](=O)[O-])c(N2CCC[C@@H]2C(=O)O)c([N+](=O)[O-])c1`, with 11.4%.
The value for `CC(C)CCn1cnc2c1c(=O)n(CC(=O)NC(N)=O)c(=O)n2Cc1ccccc1` was -0.54%.
As to `COCCNC(=O)CSc1nc(N)c(NC(=O)c2ccco2)c(=O)[nH]1`, the inhibition is -1%.
Then `CC(Sc1ccc(S(=O)(=O)N2CCN(C)CC2)cn1)C(=O)NC1CCCC(C)C1C` (stereo unspecified), with -9.12%.
Regarding `COC(=O)N/N=C/c1c[n+]([O-])c2ccccc2[n+]1[O-]`, the inhibition is 41.1% (active).
Then `O=C(CN1CCOCC1)Nc1c(-c2ccccc2)c2cc(Br)ccc2[nH]c1=O`, with 7.03%; and `O=C1CSC2=NCN(c3ccccc3)CN12`, with -6.21%; and `COC(=O)c1c(C)[nH]c(C)c1-c1ccc([N+](=O)[O-])cc1`, with -2.95%.
On to `C#CCOc1ccc(/C=C2/C(=O)ON=C2C)cc1OCC`, for which the inhibition is 26.6%.
With `CCCCNC(=O)C1(c2ccc(OC)cc2)CCOCC1`, the inhibition was -4.07%.
The value for `O=C(NCc1cc(F)cc(C(F)(F)F)c1)C1CCC(=O)N(C2CCCC2)C1` (stereo unspecified) was 2.19%; that for `Cc1cc(C)cc(C(=O)N2CCN=C2SCc2ccc([N+](=O)[O-])cc2)c1` was 34.7%.
Take `CCCSc1nc2c(c(=O)n(C)c(=O)n2C)n1Cc1ccc(C)cc1`: the inhibition is -1.85%.
Then `COCCCNC(=O)Cc1ccc(-n2c(C)nc3cccnc32)cc1`, with 18.3%; and `Cn1nnc(NC(=S)NC(=O)c2ccccc2)n1`, with 26.2%.
The value for `O=Cc1c(Cl)cccc1Cl` was 9.74%; that for `COc1ccc(-c2nc(CS(=O)CC(=O)NCc3ccccn3)c(C)o2)cc1` (stereo unspecified) was 61.9% (active); that for `COc1ccc(Br)cc1C(=O)Nc1cccc(C)c1C` was 21.9%.
Then `CC(C)N(c1ccccc1)c1ncnc(NCCC(=O)O)c1[N+](=O)[O-]`, with -7.92%; and `C[C@@H]1NS(=O)(=O)c2cc(Cl)ccc2O[C@@H]1c1ccccc1`, with -9.19%; and `COC(=O)C1=CN(c2ccc(F)c(F)c2)C=C(C(=O)OC)C1c1ccc([N+](=O)[O-])cc1`, with 9.34%.
As to `CCCCCC1CCC(c2nnc(SCC(C)=O)o2)CC1` (stereo unspecified), the inhibition was -9.06%.
The value for `CCn1ncc(C2=NOC(C(=O)Nc3ccccc3C(=O)OC)C2)c1C` (stereo unspecified) was 10.5%; that for `CC(=O)c1cnc(SCCN2C(=O)c3ccccc3C2=O)nc1C` was 4.46%.
As to `COc1ccccc1CNC(=O)CCCn1c(=O)c2ccccc2n(CC(=O)NC2CCCC2)c1=O`, the inhibition is 12%.
Then `C=CCC(NCCCO)c1cccc(OC)c1OC` (stereo unspecified), with 9.54%; and `Cc1nn(C)c(Oc2ccc(Cl)cc2)c1C=O`, with -2.27%; and `Cc1cc2nc(C)n(CCCNC(=O)Nc3ccccc3)c2cc1C`, with 4.6%.
Then `Oc1ccc2ccccc2c1N=Nc1nccs1`, with 55.3% (active); and `COc1ccccc1C(=O)Oc1ccc(N2C(=O)CCC2=O)cc1`, with -2.33%; and `CCOC(=O)C(C)n1cnc2c(nnn2-c2cccc(OC)c2)c1=O` (stereo unspecified), with 1.6%.
The value for `Cc1cccc(NC(=O)CSc2nc3c(c(=O)[nH]2)CCCC3)c1C` was -11.1%; that for `COc1ccc(-c2cc(C3CCN(c4ncccc4[N+](=O)[O-])CC3)[nH]n2)cc1` was 6.76%.
`Cc1nc([N+](=O)[O-])nn1C12CC3CC(CC(Br)(C3)C1)C2`: the inhibition is 39.5% (active).
The value for `O=C1[C@@H](c2ccccc2)[C@@H](c2ccccc2)N1c1cccnc1` was -0.26%; that for `COc1cccc(-n2c(=S)sc3c(=O)n(-c4ccccc4OC)c(SCC4OCCO4)nc32)c1` was -1.94%.
Then `O=C(C(Cl)Cl)N1CCN(c2ccccn2)CC1`, with -10.9%; and `COc1cc(/C=C2/C(=O)ON=C2C)ccc1OCc1cccc(F)c1`, with 41.5% (active); and `COc1ccc(C)cc1NC(=S)N1CCOCC1`, with -27.2%.
On to `Cc1cc([N+](=O)[O-])nn1CCCC(=O)Nc1cccnc1Cl`, for which the inhibition was 2.45%.
Then `Cc1c(C)c(C)c(S(=O)(=O)NCCc2ccccn2)c(C)c1C`, with -6.36%; and `O=C(CSC1=Nc2ccccc2C2=NC(CC(=O)NCc3ccco3)C(=O)N12)NCc1ccco1` (stereo unspecified), with 38.7% (active).
On to `CC(=O)Nc1ccc(NC(=O)C(NS(=O)(=O)c2ccc3c(c2)OCCO3)C(C)C)cc1` (stereo unspecified), for which the inhibition was 1.54%.
Then `Cc1cccc(NC(=S)Nc2ccc(Cl)c(Cl)c2)c1`, with 37.8% (active).
The value for `COC(=O)c1ccccc1N=NNc1ccc([N+](=O)[O-])cc1` was 18.6%; that for `CN(C)S(=O)(=O)c1cccc(NC(=O)COC(=O)C2(c3ccccc3F)CCCC2)c1` was 4.77%; that for `O=C(NC(=S)Nc1ncccn1)c1ccccc1Br` was 42.1% (active).
The value for `CCc1c(O)nc(SCC(=O)Nc2ccccc2)n(C(C)CC)c1=O` (stereo unspecified) was 48% (active); that for `O=C(Cn1cnc2c(OCc3ccccc3)ncnc21)NCc1nc2ccccc2[nH]1` was 6.52%; that for `Cc1ccc(C)c(OCCC(=O)Nc2cccc(S(=O)(=O)N3CCCC3)c2)c1` was 10.9%.
On to `COc1ccc(C(c2nnnn2C2CCCC2)N2CCN(C/C=C/c3ccccc3)CC2)cc1` (stereo unspecified), for which the inhibition was 9.42%.
In the case of `CCOC(=O)c1cc2sccc2n1Cc1ccc(C#N)cc1`, the inhibition is -2.73%.
For `Cc1ccccc1NC(=O)N1CCCC1C(=O)NCc1ccccc1` (stereo unspecified), the inhibition is -5.08%.
`O=C1c2ccccc2C(=O)N1CCc1nn[nH]n1`: the inhibition is -10.4%.
The value for `CCc1ccc2c(c1)C1(NN=C(c3ccccc3)S1)C(=O)N2` (stereo unspecified) was 45.2% (active); that for `C/C=C/c1ccc(OCCCCN2CCC(C)CC2)c(OC)c1` was -4.4%; that for `O=S(=O)(NC(=S)Nc1ccccc1)c1ccc(F)cc1` was 33.4%.
Then `CCOC(=O)Cc1cc(=O)[nH]c(/N=C(\N)Nc2ccc(OC)cc2)n1`, with 3.52%; and `COc1cc(C(=S)N2CCOCC2)ccc1O`, with 38.4% (active).
The value for `O=C(Cc1ccccc1Cl)N1CCN(c2ccccn2)CC1` was -6.28%; that for `COc1c(F)c(F)c(-c2csc(N)n2)c(F)c1F` was 41% (active).
In the case of `Cc1ccc(CNC(=O)C2CCN(S(=O)(=O)c3ccc4nc5c(c(C(=O)O)c4c3)CC(C)CC5)CC2)cc1` (stereo unspecified), the inhibition was -3.02%.
The value for `COc1ccc2c(c1)C(NS(=O)(=O)OCC(Cl)(Cl)Cl)CCC2` (stereo unspecified) was -0.88%; that for `CC(C)(C)[C@H]1C=C(C(=O)NCc2ccccc2)O[C@@H](OCc2ccc(CO)cc2)C1` was -0.14%.
The value for `CCOc1ccc(NC(=O)CN(C)C(=O)Cc2sc(C)nc2-c2ccc(F)cc2)cc1OCC` was -16.1%.
Take `COCC(C)N=CC1=C(O)CC(C)(C)CC1=O` (stereo unspecified): the inhibition is 6.93%.
The value for `O=C(c1ccc(N2CCOCC2)c([N+](=O)[O-])c1)N1CCN(S(=O)(=O)c2cccs2)CC1` was -8.8%; that for `COc1ccc(-c2nc(CS(=O)CC(=O)NCc3ccccc3)c(C)o2)cc1OC` (stereo unspecified) was 19.8%.
Consider `CC1=NOC(=O)/C1=C\c1ccccc1`, for which the inhibition was 25.2%.
The value for `Cc1nnc(SCC(=O)N2CCOCC2)[nH]c1=O` was 11.7%; that for `Cc1ccccc1NC(=O)CSC(=O)c1ccccc1` was 44.4% (active).
Then `O=C1c2cccc(OCC(=O)N3N=C(c4cccs4)CC3c3ccc(F)cc3)c2CCN1Cc1ccccc1` (stereo unspecified), with 0.32%.
Then `CC1CCCC(C)N1C(=O)CN1CCN(c2nc(-c3ccc(F)cc3)cs2)CC1` (stereo unspecified), with -7.72%; and `COC(=O)C1=C(C(=O)OC)C(c2cc([N+](=O)[O-])ccc2O)c2sc(=O)[nH]c2S1` (stereo unspecified), with 40.3% (active); and `C=CCNC(=S)NNC(=O)c1ccc(Br)o1`, with -45.2%.
For the molecule `CC(=O)Nc1cc(-c2ccccc2N(C)C)cn2c(-c3ccc(F)c(Cl)c3)cnc12`, the inhibition is 48.4% (active).
Then `COc1ccc(NS(=O)(=O)c2ccc(F)cc2F)cn1`, with -1.17%; and `CCOc1ccccc1NC(=S)NC(=O)CCc1ccccc1`, with 17.8%.
Then `O=C(c1ccc(F)cc1)n1c(=S)nc2ccccn21`, with 39% (active); and `Cc1cc2cc(CNC(=O)c3cccs3)ccc2[nH]1`, with 38%; and `O=C(N/N=C/c1ccc(Br)o1)c1cncc(Br)c1`, with 6.99%.
For `CC(NC(=O)Nc1ccccc1)C(c1cccs1)N1CCN(c2ccccc2)CC1` (stereo unspecified), the inhibition is -4.15%.
The value for `COCCOC(=O)c1sc(=S)n(CCOC)c1N` was 49.3% (active); that for `CN(C)CCCNC(=S)N1CCN(c2nc(-c3ccccc3)cs2)CC1` was -128%; that for `O=C(c1ccc(F)cc1)N1CCC(n2nnc3ccccc32)CC1` was -6.3%.
The value for `Cc1cc(-c2csc(N)n2)c(C)n1-c1ccccc1` was -12.2%.
The value for `CC1CN(C(=O)c2ccc3c(c2)OCO3)OC(c2ccccc2)O1` (stereo unspecified) was 0.75%.
For `CC(=O)Oc1ccc(N(C(C)=O)S(=O)(=O)c2ccc3ccccc3c2)cc1Br`, the inhibition was -22.5%.

Broadly, the inhibition is the relative decrease from the control value, in per cent.
